The text below walks through data of PubChem BioAssay (Tox21).

The structures appear in SMILES notation. Records with an inconclusive call do not appear. Entries that show only a call come without a potency. A number with no mark means an inactive call. The source made the active and inactive calls. Calls come from the whole dose curve; as a rule, active = well fitted inhibition curve with a large enough effect in the repeat runs; inconclusive = weak or mixed curves; inactive = no such curve, though single readings can be large or run the other way.
Potency is the fitted concentration of half-maximal effect.

Chain of Cytochrome P450 2C19 (Homo sapiens) (P33261 whole entry, looked up): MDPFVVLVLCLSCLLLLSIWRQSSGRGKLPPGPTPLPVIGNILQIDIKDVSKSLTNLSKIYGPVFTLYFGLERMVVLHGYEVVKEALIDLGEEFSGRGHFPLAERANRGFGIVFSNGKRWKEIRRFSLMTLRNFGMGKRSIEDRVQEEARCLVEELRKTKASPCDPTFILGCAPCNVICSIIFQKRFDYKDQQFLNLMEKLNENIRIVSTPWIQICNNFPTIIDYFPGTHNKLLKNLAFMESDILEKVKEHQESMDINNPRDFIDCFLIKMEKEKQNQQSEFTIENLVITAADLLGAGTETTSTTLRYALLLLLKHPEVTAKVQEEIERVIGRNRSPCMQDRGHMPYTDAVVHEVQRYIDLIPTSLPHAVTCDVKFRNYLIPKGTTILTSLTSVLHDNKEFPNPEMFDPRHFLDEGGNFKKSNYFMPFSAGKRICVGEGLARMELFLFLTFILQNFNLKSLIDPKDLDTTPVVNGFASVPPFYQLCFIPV

The first experiment concerns the target Cytochrome P450 2C19 (Homo sapiens) (UniProt P33261). Put plainly: Cytochrome P450 Family 2 Subfamily C Member 19 (CYP2C19) small molecule antagonists: luciferase reporter qHTS assay (AID 1671197). Note: nearly all actives have a fitted effect of over 65% in size. To be noted: P450-Glo CYP2C19 enzyme, luciferin luminescence, 1 h; series mostly up to 115 µM. An outline of the steps:
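Quantitative high-throughput screen of the Tox21 library using CYP2C19 with proluciferin substrate. Reaction: NADPH regeneration, 37C, 1 h, after 10 min compound preincubation at room temperature. Readout: luminescence.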
A general note: In a reporter assay the amount or activity of a reporter protein is the signal.
As to `C=CC(=O)OCC(Br)CBr` (stereo not given), the Potency result is “inactive”.

For `O=C1C=CC(=O)N1c1cccc(N2C(=O)C=CC2=O)c1`, the Potency was 7.1 µM (active).

For `Clc1cccc(Cl)n1`, the Potency result was “inactive”.

Take `O=C(Nc1ccc([N+](=O)[O-])cc1)Nc1ccc([N+](=O)[O-])cc1` (tested in a mixture with another compound): the Potency result is “inactive”.

With `C/C=C/C(=O)C1=C(C)C=CCC1(C)C`, the Potency result is “inactive”.

Take `CCOc1ccc([N+](=O)[O-])cc1`: the Potency is 8.09 µM (active).

For the compound `CC(C)(c1ccc(Oc2ccc(N)cc2)cc1)c1ccc(Oc2ccc(N)cc2)cc1`, the Potency is 7.96 µM (active).

Take `CCCCCCCCSCc1cc(C)c(O)c(CSCCCCCCCC)c1`: the Potency was 7.1 µM (active).

On to `CCNc1nc(NC(C)(C)C)nc(OC)n1`, for which the Potency was 35.6 µM (active).

Take `CC(Cc1ccc(O)c(O)c1)C(C)Cc1ccc(O)c(O)c1` (stereo not given): the Potency is 35.6 µM (active).

Consider `CC/C=C(\C)C=O`, for which the Potency result is “inactive”.

As to `Cn1c(=O)[nH]c2ncn(C)c2c1=O`, the Potency entry is “inactive”.

For the compound `CCC(O)CO` (stereo not given), the Potency result is “inactive”.

As for `COc1c(Br)cc(Br)c(C)c1Br`, the Potency was 89.4 µM (active).

`NC(=O)C1CO1` (stereo not given): the Potency result is “inactive”.

`c1ccc(-c2ccccc2-c2ccccc2)cc1`: the Potency was 20 µM (active).

In the case of `[Cl][Sc]([Cl])[Cl]`, the Potency result was “inactive”.

As for `C=CC(=O)O[C@H]1C[C@@H]2CC[C@@]1(C)C2(C)C`, the Potency entry was “inactive”.

With `C1CCSC1`, the Potency result was “inactive”.

Regarding `COc1cc(C(C)C)ccc1C`, the activity change, negative = inhibition was -21% [at 23.6 µM].

As for `CCCCCCCCCCCCS(=O)(=O)Cl`, the activity change, negative = inhibition was -3.93% [at 23.6 µM].

Take `CCCCCCCCCC[N+](C)(CCCCCCCCCC)CCC[Si](OC)(OC)OC`: the Potency is 50.2 µM (active).

Take `O=C1CCCCCCCCCCCCCC1`: the Potency entry is “inactive”.

For `CC(=O)CC(N)=O`, the Potency result was “inactive”.

In the case of `N#CCCOCCC#N`, the Potency result was “inactive”.

For `O=C(O)CN(CCCN(CC(=O)O)CC(=O)O)CC(=O)O`, the activity change, negative = inhibition is -5.87% [at 23.6 µM].

`CN(C[C@@H](CC[N+]12CCC(C3CCCCC3)(CC1)CC2)c1ccc(Cl)c(Cl)c1)C(=O)c1cc(C(F)(F)F)cc(C(F)(F)F)c1`: the Potency was 5.64 µM (active).

Turning to `CCCC(C)C=O` (stereo not given), the Potency result was “inactive”.

As to `C/C=C/C(=O)OCC(C)C`, the Potency result was “inactive”.

For the compound `[Cl][Eu]([Cl])[Cl]`, the Potency entry was “inactive”.

On to `C=C[Si](C)(C)Cl`, for which the activity change, negative = inhibition was -15.5% [at 10.5 µM].

Turning to `C=C(C)C1CCC(C)CC1O` (stereo not given), the Potency entry was “inactive”.

On to `Clc1ccc2c(Cl)ccnc2c1`, for which the Potency entry is “inactive”.

For the compound `SC1CCCCC1`, the Potency entry was “inactive”.

`CC(C)c1ccc2sc3ccccc3c(=O)c2c1`: the Potency is 7.96 µM (active).

As for `COc1cccc(-c2ccc(/C=C\CN3CCCCCC3)cc2Cl)c1`, the Potency was 44.6 µM (active).

Turning to `CCc1c(C)cc(N)c(CC)c1N`, the Potency was 14.2 µM (active).

Consider `CC1=CC[C@@H](C(C)(C)O)CC1`, for which the Potency entry was “inactive”.

For the compound `CCOC(=O)[C@H](C)O`, the Potency result is “inactive”.

With `O=C1OC(=O)c2cc(-c3ccc4c(c3)C(=O)OC4=O)ccc21`, the Potency is 8.94 µM (active).

A further experiment deals with Cytochrome P450 2C9 (Homo sapiens) (UniProt P11712). Put plainly: Cytochrome P450 Family 2 Subfamily C Member 9 (CYP2C9) small molecule antagonists: luciferase reporter qHTS assay (AID 1671198). Note: nearly all actives have a fitted effect of over 50% in size. To be noted: P450-Glo CYP2C9 enzyme assay, luciferin luminescence; series mostly up to 115 µM. An outline of the steps: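 Enzyme-substrate mix preincubated with compound 10 min at room temperature; reaction started with NADPH regeneration solution, 1 h 37C. Luminescent luciferin product read after 20 min detection reagent.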
Chain of Cytochrome P450 2C9 (Homo sapiens) (P11712 whole entry, looked up): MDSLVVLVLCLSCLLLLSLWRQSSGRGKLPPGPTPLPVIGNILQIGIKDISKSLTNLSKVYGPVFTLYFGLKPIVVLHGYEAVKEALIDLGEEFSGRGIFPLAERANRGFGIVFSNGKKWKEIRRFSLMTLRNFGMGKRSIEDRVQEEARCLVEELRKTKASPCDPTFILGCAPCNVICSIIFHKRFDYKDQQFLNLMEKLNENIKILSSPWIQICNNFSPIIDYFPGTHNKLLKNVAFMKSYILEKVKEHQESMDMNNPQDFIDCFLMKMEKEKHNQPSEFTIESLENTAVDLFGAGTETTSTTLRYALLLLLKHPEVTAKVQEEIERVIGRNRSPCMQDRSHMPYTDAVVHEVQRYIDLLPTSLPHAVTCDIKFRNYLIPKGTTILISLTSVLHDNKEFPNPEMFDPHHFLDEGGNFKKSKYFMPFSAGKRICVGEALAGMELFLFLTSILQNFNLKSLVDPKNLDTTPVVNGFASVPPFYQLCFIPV
With `C=CC(=O)OCC(Br)CBr` (stereo not given), the Potency entry was “inactive”.

For `O=C1C=CC(=O)N1c1cccc(N2C(=O)C=CC2=O)c1`, the Potency was 6.33 µM (active).

On to `Clc1cccc(Cl)n1`, for which the Potency entry was “inactive”.

With `O=C(Nc1ccc([N+](=O)[O-])cc1)Nc1ccc([N+](=O)[O-])cc1` (tested in a mixture with another compound), the Potency result was “inactive”.

For the compound `C/C=C/C(=O)C1=C(C)C=CCC1(C)C`, the Potency result was “inactive”.

For the compound `CCOc1ccc([N+](=O)[O-])cc1`, the Potency is 16.1 µM (active).

Regarding `CC(C)(c1ccc(Oc2ccc(N)cc2)cc1)c1ccc(Oc2ccc(N)cc2)cc1`, the Potency was 2.52 µM (active).

Consider `CCCCCCCCSCc1cc(C)c(O)c(CSCCCCCCCC)c1`, for which the Potency was 8.94 µM (active).

Consider `CCNc1nc(NC(C)(C)C)nc(OC)n1`, for which the Potency entry was “inactive”.

As for `CC(Cc1ccc(O)c(O)c1)C(C)Cc1ccc(O)c(O)c1` (stereo not given), the Potency was 12.6 µM (active).

For the compound `CC/C=C(\C)C=O`, the Potency result was “inactive”.

On to `Cn1c(=O)[nH]c2ncn(C)c2c1=O`, for which the Potency result is “inactive”.

As to `CCC(O)CO` (stereo not given), the Potency entry was “inactive”.

Turning to `COc1c(Br)cc(Br)c(C)c1Br`, the Potency result is “inactive”.

Take `NC(=O)C1CO1` (stereo not given): the Potency result was “inactive”.

As to `c1ccc(-c2ccccc2-c2ccccc2)cc1`, the Potency was 22.4 µM (active).

In the case of `[Cl][Sc]([Cl])[Cl]`, the Potency entry is “inactive”.

For `C=CC(=O)O[C@H]1C[C@@H]2CC[C@@]1(C)C2(C)C`, the Potency result was “inactive”.

Take `C1CCSC1`: the Potency entry was “inactive”.

Take `COc1cc(C(C)C)ccc1C`: the activity change, negative = inhibition was -6.13% [at 23.6 µM].

In the case of `CCCCCCCCCCCCS(=O)(=O)Cl`, the activity change, negative = inhibition was -14.1% [at 23.6 µM].

As to `CCCCCCCCCC[N+](C)(CCCCCCCCCC)CCC[Si](OC)(OC)OC`, the Potency is 35.6 µM (active).

Turning to `O=C1CCCCCCCCCCCCCC1`, the Potency entry is “inactive”.

Turning to `CC(=O)CC(N)=O`, the Potency result was “inactive”.

With `N#CCCOCCC#N`, the Potency entry was “inactive”.

`O=C(O)CN(CCCN(CC(=O)O)CC(=O)O)CC(=O)O`: the activity change, negative = inhibition was -3.48% [at 23.6 µM].

Consider `CN(C[C@@H](CC[N+]12CCC(C3CCCCC3)(CC1)CC2)c1ccc(Cl)c(Cl)c1)C(=O)c1cc(C(F)(F)F)cc(C(F)(F)F)c1`, for which the Potency is 39.9 µM (active).

For `CCCC(C)C=O` (stereo not given), the Potency entry is “inactive”.

Regarding `C/C=C/C(=O)OCC(C)C`, the Potency entry is “inactive”.

In the case of `[Cl][Eu]([Cl])[Cl]`, the Potency result is “inactive”.

Regarding `C=C[Si](C)(C)Cl`, the activity change, negative = inhibition was -1.65% [at 10.5 µM].

With `C=C(C)C1CCC(C)CC1O` (stereo not given), the Potency entry is “inactive”.

Consider `Clc1ccc2c(Cl)ccnc2c1`, for which the Potency entry is “inactive”.

Regarding `SC1CCCCC1`, the Potency entry is “inactive”.

Regarding `CC(C)c1ccc2sc3ccccc3c(=O)c2c1`, the Potency is 11.2 µM (active).

`COc1cccc(-c2ccc(/C=C\CN3CCCCCC3)cc2Cl)c1`: the Potency was 35.4 µM (active).

As for `CCc1c(C)cc(N)c(CC)c1N`, the Potency is 28.3 µM (active).

Turning to `CC1=CC[C@@H](C(C)(C)O)CC1`, the Potency result is “inactive”.

Regarding `CCOC(=O)[C@H](C)O`, the Potency result is “inactive”.

As for `O=C1OC(=O)c2cc(-c3ccc4c(c3)C(=O)OC4=O)ccc21`, the Potency result is “inactive”.
